From PubChem BioAssay (NCATS)
Results filed as inconclusive are left out. A call without a number means that no potency is given here. Activity calls are given as the source filed them. The call rests on the fitted dose curve; in most records, active means well fitted cell-killing curve with a large enough effect; inconclusive means small, poorly fitted or top-dose-only effect, or effect the other way; inactive means flat fitted curve, though single readings scatter.

System: HeLa
Assay: Primary qHTS to identify gynecologic anti-cancer compounds using libraries of approved drugs and bioactive compounds (AID 1345084); further: nearly all actives have a fitted effect of over 55% in size
Settings: Gynecologic cancer cell panel viability, ATPlite luminescence, 48 h; series mostly up to 57.5 µM
Procedure, shortened: (§1)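 Five-point cytotoxicity, 48 h drug exposure at 37 C, 5% CO2, on cells seeded 16 h beforehand. ATP content read by ATPlite luminescence.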
Potency means the concentration at half of the fitted maximal effect.

N#Cc1cccc(C(=O)Nc2cc(-c3ccccc3)nn2-c2ccccc2)c1 was tested. Which Potency did it give?
The Potency was “inactive”.

With O=C(Nc1ccc(C(F)(F)F)cn1)N1CCN(c2ncccc2C(F)(F)F)CC1 as the compound, how does the Potency read?
The Potency was “inactive”.

O=C(Nc1ccccc1C(=O)NC1CCCCNC1=O)c1cc2ccccc2s1 (stereo not drawn) was tested. Which Potency did it give?
Its Potency is “inactive”.

How did the Potency turn out when CCCCCCOC(=O)/N=C(\N)c1ccc(NCc2nc3cc(C(=O)N(CCC(=O)OCC)c4ccccn4)ccc3n2C)cc1 was run?
Its Potency is “inactive”.

For CC[C@H]1CN(c2nc(N)c(C(N)=O)nc2Cl)CCN1C1CCN(Cc2ccc(Cl)cc2)CC1, which Potency is on record?
The Potency was “inactive”.

Which Potency does the source give for CC(C)=CCc1cc2c(cc1O)OC[C@H]1c3ccc(O)cc3O[C@@H]21 here?
Its Potency is “inactive”.

Cc1c(C(=O)NCc2cccnc2)nn(-c2ccc(Cl)cc2Cl)c1-c1ccc(Cl)cc1 was tested. Which Potency did it give?
The Potency was “inactive”.

Which Potency does the source give for C=C1C(OC2OC(CO)C(O)C(O)C2O)CC2C(C)(C)C(O)CCC2(C)C1CC/C(C)=C\COC(=O)CC(=O)O (stereo not drawn) here?
Its Potency is “inactive”.

With C=CC1(C)CC(O)C(C(=C)C(=O)OC)C(O)C1C(=C)CO (stereo not drawn) as the compound, how does the Potency read?
Its Potency is “inactive”.

Which Potency does the source give for Cn1cc(-c2ccc(F)c(C(F)(F)F)c2)nc1C1CCN(c2ncnc3[nH]ncc23)CC1 here?
The Potency was “inactive”.

How did the Potency turn out when Cc1ccccc1CN1CCn2c1nc1c(c2=O)CN(Cc2ccccc2)CC1 was run?
The Potency was “inactive”.

Cc1cc(-c2ncc(-c3cccnc3)cc2/C=C/c2ccccc2)cnc1-c1cccnc1 was tested. Which Potency did it give?
The Potency was “inactive”.

With Cc1cnn(-c2ccccc2)c1NC(=O)COCc1ccccc1 as the compound, how does the Potency read?
Its Potency is “inactive”.

OC(CC1c2ccccc2-c2cncn21)C1CCCCC1 (stereo not drawn) was tested. Which Potency did it give?
Its Potency is “inactive”.

How did the Potency turn out when Nc1nc2c(s1)CCN(Cc1ccc(Cl)cc1)CC2 was run?
The Potency was “inactive”.

Which Potency does the source give for COc1ccc(CCN(C)CCCOc2nsc(-c3ccccc3)n2)cc1OC here?
Its Potency is “inactive”.

Which Potency does the source give for COc1cc(O)cc(OC2OC(CO)C(O)C(O)C2O)c1 (stereo not drawn) here?
The Potency was “inactive”.

Cc1cc(C)cc(-c2cnc3cc(Cl)c(-c4cccc(O)c4)cc3c2OCCCN)c1 was tested. Which Potency did it give?
The Potency was “inactive”.

How did the Potency turn out when N[C@@H]1c2cccnc2[C@H](OC(=O)N2CCC(n3c(=O)[nH]c4ncccc43)CC2)CC[C@H]1c1cccc(F)c1F was run?
Its Potency is “inactive”.

With CNCc1cc(-c2ccccc2F)n(S(=O)(=O)c2cccnc2)c1 as the compound, how does the Potency read?
Its Potency is “inactive”.

With COc1c2c(c(C)c3c1C(=O)OC3)O[C@@]1(C)C[C@@H](OC(C)=O)[C@]34O[C@](OC)(CC[C@]3(C)[C@H]1C2)OC4(C)C as the compound, how does the Potency read?
Its Potency is “inactive”.

How did the Potency turn out when O=C(N[C@H](Cc1cscn1)C(=O)N[C@@H](CC1CCCCC1)[C@@H](O)[C@@H](O)C1CC1)c1nc2ccccc2[nH]1 was run?
The Potency was “inactive”.

For O=C(COc1ccc2ccccc2c1Br)Nc1cccnc1, which Potency is on record?
The Potency was “inactive”.

With C=C(CCC1C(C)(O)CCC2C(C)(C)C(O)CCC12C)C(O)CO (stereo not drawn) as the compound, how does the Potency read?
Its Potency is “inactive”.

Which Potency does the source give for C=CCC1=C[C@]2(OC)[C@H](C)[C@@H](c3ccc4c(c3)OCO4)O[C@]2(OC)CC1=O here?
The Potency was “inactive”.

Which activity change, negative = cytotoxicity does the source give for C[C@H]1CC[C@@]2(OC1)O[C@H]1CC3[C@@H]4CC[C@@H]5C[C@@H](O[C@@H]6O[C@H](CO)[C@@H](O[C@@H]7O[C@H](CO[C@@H]8OC[C@@H](O)[C@H](O)[C@H]8O)[C@@H](O[C@@H]8O[C@H](CO)[C@H](O)[C@H](O)[C@H]8O)[C@H](O)[C@H]7O)[C@H](O)[C@H]6O)CC[C@]5(C)C4CC[C@]3(C)[C@H]1[C@@H]2C (stereo partly drawn) here?
Its activity change, negative = cytotoxicity is 17.3% [at 11.6 µM] (inactive).

For C[C@@H](NC(=O)C(=O)c1c[nH]c2ccc([N+](=O)[O-])cc12)c1ccccc1, which Potency is on record?
The Potency was “inactive”.

Cc1[nH]c2ccccc2c1CCNC(=O)c1cccs1 was tested. Which Potency did it give?
The Potency was “inactive”.

C#CCCCn1cc(-c2cccc3c2N[C@H](C)CC(=O)N3)cn1 was tested. Which Potency did it give?
Its Potency is 891 nM (active).

For O=C(NC1CCC1)c1ccc(C#Cc2cccc(F)c2)nc1, which Potency is on record?
Its Potency is “inactive”.

How did the Potency turn out when O=C(O)c1cccc(-c2ccc(-c3cn(C(=O)N4CCCCC4Cc4ccccc4)nn3)cc2)c1 (stereo not drawn) was run?
The Potency was “inactive”.

For COC1C(OC(=O)/C=C/C=C/C=C/C=C/C(=O)O)CCC2(CO2)C1C1(C)OC1CC=C(C)C (stereo not drawn), which Potency is on record?
The Potency was “inactive”.

With Cc1cc2c(cc1N1C(=O)c3cccc4c(CCCO)ccc(c34)C1=O)n(C)c(=O)n2C as the compound, how does the Potency read?
The Potency was “inactive”.

Which Potency does the source give for O=C(NCC(=O)N1CCCC1)Nc1ccc2cnccc2c1 here?
The Potency was “inactive”.

Which Potency does the source give for CC(C)(C)c1ccc(C(=O)Nc2cn3cc(-n4ccnc4)ccc3n2)cc1 here?
Its Potency is “inactive”.

With O=S1(=O)CCN(Cc2cc(NCC3CCOCC3)c3[nH]c(-c4ccccc4)cc3c2)CC1 as the compound, how does the Potency read?
Its Potency is “inactive”.

NS(=O)(=O)c1ccc(N2N=C(c3ccccc3)CC2c2ccccc2)cc1 (stereo not drawn) was tested. Which Potency did it give?
Its Potency is “inactive”.

For CCc1ccccc1OC[C@@H](O)CN[C@H]1CCCc2ccccc21, which Potency is on record?
The Potency was “inactive”.

C=C1/C(=C/C=C2\CCC[C@]3(C)[C@@H]([C@H](C)/C=C/[C@H](O)C4CC4)CC[C@@H]23)C[C@@H](O)C[C@@H]1O was tested. Which Potency did it give?
Its Potency is “inactive”.

System: Hek293T
Assay: as above
Settings: Gynecologic cancer cell panel viability, ATPlite luminescence, 48 h, control line for the selectivity index; series mostly up to 57.5 µM
Procedure, shortened: as §1

With N#Cc1cccc(C(=O)Nc2cc(-c3ccccc3)nn2-c2ccccc2)c1 as the compound, how does the Potency read?
The Potency was “inactive”.

How did the Potency turn out when O=C(Nc1ccc(C(F)(F)F)cn1)N1CCN(c2ncccc2C(F)(F)F)CC1 was run?
The Potency was “inactive”.

Which Potency does the source give for O=C(Nc1ccccc1C(=O)NC1CCCCNC1=O)c1cc2ccccc2s1 (stereo not drawn) here?
Its Potency is “inactive”.

With CCCCCCOC(=O)/N=C(\N)c1ccc(NCc2nc3cc(C(=O)N(CCC(=O)OCC)c4ccccn4)ccc3n2C)cc1 as the compound, how does the Potency read?
The Potency was “inactive”.

Which Potency does the source give for CC[C@H]1CN(c2nc(N)c(C(N)=O)nc2Cl)CCN1C1CCN(Cc2ccc(Cl)cc2)CC1 here?
Its Potency is “inactive”.

For CC(C)=CCc1cc2c(cc1O)OC[C@H]1c3ccc(O)cc3O[C@@H]21, which Potency is on record?
The Potency was “inactive”.

With Cc1c(C(=O)NCc2cccnc2)nn(-c2ccc(Cl)cc2Cl)c1-c1ccc(Cl)cc1 as the compound, how does the Potency read?
Its Potency is “inactive”.

For C=C1C(OC2OC(CO)C(O)C(O)C2O)CC2C(C)(C)C(O)CCC2(C)C1CC/C(C)=C\COC(=O)CC(=O)O (stereo not drawn), which Potency is on record?
The Potency was “inactive”.

C=CC1(C)CC(O)C(C(=C)C(=O)OC)C(O)C1C(=C)CO (stereo not drawn) was tested. Which Potency did it give?
The Potency was “inactive”.

With Cn1cc(-c2ccc(F)c(C(F)(F)F)c2)nc1C1CCN(c2ncnc3[nH]ncc23)CC1 as the compound, how does the Potency read?
The Potency was “inactive”.

How did the Potency turn out when Cc1ccccc1CN1CCn2c1nc1c(c2=O)CN(Cc2ccccc2)CC1 was run?
Its Potency is “inactive”.

How did the Potency turn out when Cc1cc(-c2ncc(-c3cccnc3)cc2/C=C/c2ccccc2)cnc1-c1cccnc1 was run?
The Potency was “inactive”.

Cc1cnn(-c2ccccc2)c1NC(=O)COCc1ccccc1 was tested. Which Potency did it give?
Its Potency is “inactive”.

For OC(CC1c2ccccc2-c2cncn21)C1CCCCC1 (stereo not drawn), which Potency is on record?
The Potency was “inactive”.

Which Potency does the source give for Nc1nc2c(s1)CCN(Cc1ccc(Cl)cc1)CC2 here?
The Potency was “inactive”.

How did the Potency turn out when COc1ccc(CCN(C)CCCOc2nsc(-c3ccccc3)n2)cc1OC was run?
Its Potency is “inactive”.

Which Potency does the source give for COc1cc(O)cc(OC2OC(CO)C(O)C(O)C2O)c1 (stereo not drawn) here?
The Potency was “inactive”.

Cc1cc(C)cc(-c2cnc3cc(Cl)c(-c4cccc(O)c4)cc3c2OCCCN)c1 was tested. Which Potency did it give?
The Potency was “inactive”.

Which Potency does the source give for N[C@@H]1c2cccnc2[C@H](OC(=O)N2CCC(n3c(=O)[nH]c4ncccc43)CC2)CC[C@H]1c1cccc(F)c1F here?
The Potency was “inactive”.

How did the Potency turn out when CNCc1cc(-c2ccccc2F)n(S(=O)(=O)c2cccnc2)c1 was run?
Its Potency is “inactive”.

For COc1c2c(c(C)c3c1C(=O)OC3)O[C@@]1(C)C[C@@H](OC(C)=O)[C@]34O[C@](OC)(CC[C@]3(C)[C@H]1C2)OC4(C)C, which Potency is on record?
Its Potency is “inactive”.

O=C(N[C@H](Cc1cscn1)C(=O)N[C@@H](CC1CCCCC1)[C@@H](O)[C@@H](O)C1CC1)c1nc2ccccc2[nH]1 was tested. Which Potency did it give?
The Potency was “inactive”.

Which Potency does the source give for O=C(COc1ccc2ccccc2c1Br)Nc1cccnc1 here?
The Potency was “inactive”.

C=C(CCC1C(C)(O)CCC2C(C)(C)C(O)CCC12C)C(O)CO (stereo not drawn) was tested. Which Potency did it give?
The Potency was “inactive”.

How did the Potency turn out when C=CCC1=C[C@]2(OC)[C@H](C)[C@@H](c3ccc4c(c3)OCO4)O[C@]2(OC)CC1=O was run?
The Potency was “inactive”.

With C[C@H]1CC[C@@]2(OC1)O[C@H]1CC3[C@@H]4CC[C@@H]5C[C@@H](O[C@@H]6O[C@H](CO)[C@@H](O[C@@H]7O[C@H](CO[C@@H]8OC[C@@H](O)[C@H](O)[C@H]8O)[C@@H](O[C@@H]8O[C@H](CO)[C@H](O)[C@H](O)[C@H]8O)[C@H](O)[C@H]7O)[C@H](O)[C@H]6O)CC[C@]5(C)C4CC[C@]3(C)[C@H]1[C@@H]2C (stereo partly drawn) as the compound, how does the activity change, negative = cytotoxicity read?
Its activity change, negative = cytotoxicity is -0.448% [at 11.6 µM] (inactive).

How did the Potency turn out when C[C@@H](NC(=O)C(=O)c1c[nH]c2ccc([N+](=O)[O-])cc12)c1ccccc1 was run?
Its Potency is “inactive”.

Which Potency does the source give for Cc1[nH]c2ccccc2c1CCNC(=O)c1cccs1 here?
The Potency was “inactive”.

For C#CCCCn1cc(-c2cccc3c2N[C@H](C)CC(=O)N3)cn1, which Potency is on record?
Its Potency is “inactive”.

Which Potency does the source give for O=C(NC1CCC1)c1ccc(C#Cc2cccc(F)c2)nc1 here?
Its Potency is “inactive”.

How did the Potency turn out when O=C(O)c1cccc(-c2ccc(-c3cn(C(=O)N4CCCCC4Cc4ccccc4)nn3)cc2)c1 (stereo not drawn) was run?
The Potency was “inactive”.

How did the Potency turn out when COC1C(OC(=O)/C=C/C=C/C=C/C=C/C(=O)O)CCC2(CO2)C1C1(C)OC1CC=C(C)C (stereo not drawn) was run?
The Potency was “inactive”.

How did the Potency turn out when Cc1cc2c(cc1N1C(=O)c3cccc4c(CCCO)ccc(c34)C1=O)n(C)c(=O)n2C was run?
The Potency was “inactive”.

Which Potency does the source give for O=C(NCC(=O)N1CCCC1)Nc1ccc2cnccc2c1 here?
The Potency was “inactive”.

For CC(C)(C)c1ccc(C(=O)Nc2cn3cc(-n4ccnc4)ccc3n2)cc1, which Potency is on record?
Its Potency is “inactive”.

O=S1(=O)CCN(Cc2cc(NCC3CCOCC3)c3[nH]c(-c4ccccc4)cc3c2)CC1 was tested. Which Potency did it give?
Its Potency is “inactive”.

Which Potency does the source give for NS(=O)(=O)c1ccc(N2N=C(c3ccccc3)CC2c2ccccc2)cc1 (stereo not drawn) here?
Its Potency is “inactive”.

Which Potency does the source give for CCc1ccccc1OC[C@@H](O)CN[C@H]1CCCc2ccccc21 here?
The Potency was “inactive”.

For C=C1/C(=C/C=C2\CCC[C@]3(C)[C@@H]([C@H](C)/C=C/[C@H](O)C4CC4)CC[C@@H]23)C[C@@H](O)C[C@@H]1O, which Potency is on record?
Its Potency is “inactive”.
